This note sets out measurements from PubChem BioAssay (NCATS).

The structures appear in SMILES notation. Inconclusive results are not listed. Values without a mark were called inactive. Calls of active or inactive are those of the source. Calls follow the shape of the dose curve; as a rule, active = well fitted curve in the direction sought with a large enough effect; inconclusive = small, poorly fitted or top-dose-only effect, or another doubt; inactive = no such curve, though single readings can be large; an effect the other way counts as inactive or inconclusive.

Assay [1] concerns the target Rap guanine nucleotide exchange factor 3 (Homo sapiens) (UniProt O95398). Nature of the assay: Confirmatory qHTS for agonist of cAMP-regulated guanine nucleotide exchange factor 3 (EPAC1) (AID 1645881).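 Also: EPAC1 catalysed release of BODIPY-GDP from Rap1B seen as fluorescence loss; 100% = effect of cAMP agonist control; nearly all actives have a fitted effect of over 75% in size.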
Assay [2] has as its target Rap guanine nucleotide exchange factor 4 (Homo sapiens) (UniProt Q8WZA2). Description: Confirmatory qHTS for agonist of cAMP-regulated guanine nucleotide exchange factor 4 (EPAC2) (AID 1645884).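 Also: nucleotide exchange releases bodipy-GDP from Rap1 and this lowers its fluorescence; % is scaled to controls: 0 for no effect and ±100 for the full control effect; nearly all actives have a fitted effect of over 65% in size.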 Background: In qHTS, concentration-response curves come from the screen itself.
Assay [3] shares this target. Nature of the assay: Confirmatory qHTS for antagonist of cAMP-regulated guanine nucleotide exchange factor 4 (EPAC2) (AID 1645885). Also: nearly all actives have a fitted effect of over 25% in size. Also: potency is read from the fitted curve at half-maximal effect. As to activity change, negative = inhibition: % is scaled to controls: 0 for no effect and ±100 for the full control effect.
Assay [4] deals with Rap guanine nucleotide exchange factor 3 (Homo sapiens) (UniProt O95398). Nature of the assay: Counterscreen qHTS for antagonist of cAMP-regulated guanine nucleotide exchange factor 3 (EPAC1) (AID 1645888). Also: % of control where 0% means no effect. In outline: (§1)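 Rap1B–BODIPY-GDP (250 nM) with 50 uM GDP; compounds pin-transferred to 9.74 nM–152 uM final (activator) or from 7.32 nM upwards (inhibitor). Fluorescence Ex/Em 480/540 nm read at 5 and 30 min, then after adding cAMP or buffer, at room temperature.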
Rap guanine nucleotide exchange factor 3 (Homo sapiens), sequence (O95398 whole entry, looked up): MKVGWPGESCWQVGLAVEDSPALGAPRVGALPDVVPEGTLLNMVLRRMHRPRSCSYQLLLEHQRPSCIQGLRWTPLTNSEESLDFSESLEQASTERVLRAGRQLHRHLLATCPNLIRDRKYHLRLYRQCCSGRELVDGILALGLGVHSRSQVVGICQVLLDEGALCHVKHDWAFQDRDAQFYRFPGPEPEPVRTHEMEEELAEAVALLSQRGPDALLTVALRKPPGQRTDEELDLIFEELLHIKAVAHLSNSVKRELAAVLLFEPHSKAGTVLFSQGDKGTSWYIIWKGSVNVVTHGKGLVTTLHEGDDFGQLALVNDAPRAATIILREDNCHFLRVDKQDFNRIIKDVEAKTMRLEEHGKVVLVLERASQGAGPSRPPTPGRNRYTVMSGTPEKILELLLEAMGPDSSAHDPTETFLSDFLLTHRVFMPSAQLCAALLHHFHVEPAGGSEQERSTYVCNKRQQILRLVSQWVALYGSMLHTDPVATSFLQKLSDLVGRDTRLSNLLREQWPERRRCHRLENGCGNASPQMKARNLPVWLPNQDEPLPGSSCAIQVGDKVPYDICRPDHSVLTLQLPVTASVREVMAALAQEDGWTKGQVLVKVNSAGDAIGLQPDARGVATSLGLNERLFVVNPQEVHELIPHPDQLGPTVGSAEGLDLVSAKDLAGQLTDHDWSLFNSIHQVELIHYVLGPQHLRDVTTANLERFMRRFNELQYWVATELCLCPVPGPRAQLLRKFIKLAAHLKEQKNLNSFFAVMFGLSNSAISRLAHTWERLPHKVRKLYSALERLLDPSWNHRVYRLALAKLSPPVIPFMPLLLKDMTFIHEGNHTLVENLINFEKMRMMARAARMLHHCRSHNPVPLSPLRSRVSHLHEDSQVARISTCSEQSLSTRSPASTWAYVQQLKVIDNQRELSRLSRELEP
In general terms: A counterscreen serves to expose hits that act by an unwanted route or on another target.

For assay [5] the target is unchanged. Nature of the assay: Counterscreen qHTS for agonist of cAMP-regulated guanine nucleotide exchange factor 3 (EPAC1) (AID 1645889). Also: nearly all actives have a fitted effect of over 40% in size. Also: potency is read from the fitted curve at half-maximal effect. As to activation: % of control where 0% means no effect. Summed up: as §1
The target is the same in assay [6]. Description: Confirmatory qHTS for antagonist of cAMP-regulated guanine nucleotide exchange factor 3 (EPAC1) (AID 1645880).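 Also: plate controls were DMSO only for no effect and full effect of the ATA control for full effect; nearly all actives have a fitted effect of over 55% in size.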 Summed up:
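Released BODIPY-GDP fluoresces less than Rap1-bound BODIPY-GDP; the signal is followed at 480/540 nm at 5-min intervals over 30 min, after 5 min at room temperature. Reactions contain 100 nM EPAC1, 250 nM RAP1B-BODIPY-GDP and 50 uM GDP; results are normalized to ATA and DMSO.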

Rap guanine nucleotide exchange factor 4 (Homo sapiens), sequence (Q8WZA2 whole entry, looked up): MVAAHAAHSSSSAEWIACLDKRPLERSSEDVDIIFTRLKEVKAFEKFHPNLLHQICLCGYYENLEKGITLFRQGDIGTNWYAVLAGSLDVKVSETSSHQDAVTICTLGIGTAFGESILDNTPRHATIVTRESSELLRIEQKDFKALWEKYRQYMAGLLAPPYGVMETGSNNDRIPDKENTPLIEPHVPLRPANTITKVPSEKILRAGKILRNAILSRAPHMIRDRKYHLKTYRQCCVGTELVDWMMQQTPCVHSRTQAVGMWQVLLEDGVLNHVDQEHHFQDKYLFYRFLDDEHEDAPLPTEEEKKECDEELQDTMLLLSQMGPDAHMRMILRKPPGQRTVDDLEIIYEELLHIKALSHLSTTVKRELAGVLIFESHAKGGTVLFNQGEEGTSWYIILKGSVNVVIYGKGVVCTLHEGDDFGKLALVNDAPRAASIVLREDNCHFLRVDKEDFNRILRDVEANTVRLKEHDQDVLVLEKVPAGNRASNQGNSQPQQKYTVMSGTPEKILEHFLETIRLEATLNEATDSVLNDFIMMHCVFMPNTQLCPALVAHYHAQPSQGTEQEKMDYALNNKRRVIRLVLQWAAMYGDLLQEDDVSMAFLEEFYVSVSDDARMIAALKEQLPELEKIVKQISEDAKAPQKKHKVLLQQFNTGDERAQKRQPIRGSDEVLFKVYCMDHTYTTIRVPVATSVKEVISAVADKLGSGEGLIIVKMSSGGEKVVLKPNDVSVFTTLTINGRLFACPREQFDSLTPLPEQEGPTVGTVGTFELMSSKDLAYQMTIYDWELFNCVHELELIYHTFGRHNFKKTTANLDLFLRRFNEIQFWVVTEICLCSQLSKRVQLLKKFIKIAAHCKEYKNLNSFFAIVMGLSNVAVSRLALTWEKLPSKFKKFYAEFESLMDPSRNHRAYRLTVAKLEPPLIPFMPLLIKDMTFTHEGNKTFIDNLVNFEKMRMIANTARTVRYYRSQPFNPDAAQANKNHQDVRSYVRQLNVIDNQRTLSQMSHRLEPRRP

For `CCCCC/C(=N/O)c1c(C)[nH]c2ccccc12`, the Potency entry in assay [1], in assay [2], in assay [3] and in assay [5] was “inactive” in each case. The result in assay [4] was inactive.

On to `COP(=O)(/C=C(\Cl)c1ccccc1)/C=C(\Cl)c1ccccc1`, for which the Potency entry in assay [1], in assay [2], in assay [3] and in assay [5] was “inactive” throughout. In addition, the molecule was called inactive in assay [4].

Take `CCOC(=O)[C@]12Cc3ccccc3[C@H]1N(C(C)C)C(=O)c1cc(OC)ccc12`: the Potency result in assay [1] is “inactive”. Moreover, the activation in assay [2] was 1.3% [at 17.1 µM, percent relative to cAMP agonist control]. The activity change, negative = inhibition in assay [3] was -28.9% [at 12.7 µM]; in assay [4] it was -13.8% [at 30.8 µM].

`COc1ccc(CN2C(=O)NC(=O)/C(=C\c3ccco3)C2=O)cc1`: the Potency result in assay [1], in assay [2] and in assay [3] was “inactive” in each case. Also, the result in assay [4] was inactive.

In the case of `COc1cc(-n2c(=S)[nH]c3ccc(C)cc3c2=O)c(Cl)cc1Cl`, the Potency entry in assay [1] was “inactive”. Further, the activation is 8.75% [at 17.1 µM, percent relative to cAMP agonist control] in assay [2] and 24.2% [at 30.8 µM] in assay [5]. The activity change, negative = inhibition in assay [3] was -17.7% [at 12.7 µM]; in assay [4], -20.5% [at 30.8 µM].

As to `Cc1cccc(-n2c(O)c(/C=C/C=Nc3ccccc3)c(=O)[nH]c2=O)c1`, the Potency entry in assay [6] is “inactive”. The Potency in assay [3] was 33.8 µM (active); in assay [5], 39.8 µM (active). Besides, in assay [4], the call was inactive.

For the molecule `Cc1cc2ccccn2c1C(C[N+](=O)[O-])c1c(F)cccc1Cl` (stereo not given), the Potency result in assay [1] and in assay [2] was “inactive” in each case. Moreover, the Potency in assay [3] is 15.1 µM (active). Moreover, in assay [4], the call was inactive.

With `O=C1NC(=O)N(Cc2ccco2)C(=O)/C1=C/c1cccn1CCOc1ccccc1Cl`, the Potency result in assay [1], in assay [2], in assay [3] and in assay [5] was “inactive” each time. The call in assay [4] was inactive.

For the molecule `O=C1NC(=O)N(Cc2ccco2)C(=O)/C1=C\c1cccn1CCOc1ccc(Cl)cc1`, the Potency entry in assay [1] is “inactive”. In addition, in assay [2], the activation is 1.56% [at 17.1 µM, percent relative to cAMP agonist control]. Moreover, the activity change, negative = inhibition is -27.2% [at 12.7 µM] in assay [3] and -25.1% [at 30.8 µM] in assay [4].

As for `O=C1NC(=O)N(Cc2ccccc2)C(=O)/C1=C\C=C\c1ccco1`, the Potency entry in assay [1] is “inactive”. The activation in assay [2] was 12.1% [at 17.1 µM, percent relative to cAMP agonist control]. Also, the activity change, negative = inhibition in assay [3] was 2.97% [at 12.7 µM]; in assay [4], -17.1% [at 30.8 µM].

Turning to `NS(=O)(=O)c1ccc(-c2ccc(C=C3C(=O)NC(=O)NC3=O)o2)cc1`, the Potency entry in assay [1], in assay [2], in assay [3] and in assay [5] was “inactive” in each case. The molecule was called inactive in assay [4].

In the case of `Nc1cc(Cl)c2nonc2c1[N+](=O)[O-]`, the Potency entry in assay [1] was “inactive”. Also, the activation in assay [2] was 5.26% [at 17.1 µM, percent relative to cAMP agonist control]. Besides, the activity change, negative = inhibition in assay [3] is 1.82% [at 12.7 µM]; in assay [4], -3.15% [at 30.8 µM].

Take `Cn1ncnc2c(=O)n(C)c(=O)nc1-2`: the Potency entry in assay [1], in assay [2], in assay [3] and in assay [5] was “inactive” throughout. For the same molecule, the outcome in assay [4] was inactive.

Take `Cc1cccc(-c2nc(CN3C(=O)CN=C(c4ccccc4)c4ccccc43)c(C)o2)c1`: the Potency entry in assay [1] and in assay [2] was “inactive” in each case. Moreover, in assay [3], the activity change, negative = inhibition was 48.3% [at 12.7 µM].

With `Cc1ccc(OCCn2cccc2/C=C2/C(=O)NC(=O)N(Cc3ccco3)C2=O)cc1`, the Potency result in assay [1], in assay [2] and in assay [3] was “inactive” each time. Besides, the call in assay [4] was inactive.
